Assay results taken from PubChem BioAssay AID449762 (Southern Research Specialized Biocontainment Screening …, 2010).
Screen size: about 330,000 compounds; about 1,900 (0.58%) were called active. Not shown: some 4% with an inconclusive outcome. These entries were drawn from the full list. Results with a measured potency or affinity are listed apart. Values without a mark were called inactive. No stated cut-off is given here; in the data, inconclusive means inhibition above about 70% without an active follow-up result; inactive means below that.

experiment: M. tuberculosis growth inhibition, HTS (AID 449762);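 further: bacterial growth assessed after seven days of incubation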; conditions: M. tuberculosis H37Rv growth inhibition, 7H9 media; at 25 µM; stronger effect = higher value

First: COc1ccc(C)cc1NC(=O)C(NC(=O)c1cc(OC)c(OC)c(OC)c1)C(C)C (stereo not given)
Second: COc1cc(C(=O)NNC(=O)c2cc(C)[nH]n2)cc(OC)c1OC
The inhibition of the first is higher: 0.19% for the first, -0.74% for the second.

First: COc1cc(OC)c(C(=O)NNC(=S)NC2CCCCC2)cc1OC
Second: Cc1cc(=O)[nH]c(SCC(=O)NC2CCCCCC2)n1
The inhibition of the first is lower: -2.47% for the first, 1.87% for the second.

First: S=C(NC1CCCCCC1)NC1CCCC1
Second: Cc1nnc(SCC(=O)NC2CCCCC2)[nH]c1=O
The inhibition of the first is higher: 1.4% for the first, -4.1% for the second.

First: CCOc1cccc2cc(C(=O)Nc3cc(C)on3)c(=O)oc12
Second: CCOc1ccccc1C(=O)Nc1nccs1
The inhibition of the first is higher: 3.23% for the first, -0.35% for the second.

Compared with CCN(CC)c1ccc(NS(=O)(=O)c2cn(C)c(=O)n(C)c2=O)c(C)c1, CCN(c1ccc(OC)cc1)S(=O)(=O)c1ccc2c(c1)CCN2C(=O)CCC(=O)O is higher in inhibition: -6.59% for the first, -2.77% for the second.

Going from Cc1cc(C(=O)NNc2c(Cl)cccc2Cl)n(C(C)(C)C)n1 to CC(OC(=O)c1nc(Cl)ccc1Cl)C(=O)Nc1ccc2c(c1)OCCO2 (stereo not given), the inhibition rises from -6.53% to 23.5%.

Going from COc1cccc(NC(=O)C2CCN(C(=O)[C@@H]3Cc4ccccc4CN3C(=O)OC(C)(C)C)CC2)c1 to CCC1CN(C(=O)N2CCC(C(=O)NCc3ccc(C)o3)CC2)c2cc(C)ccc2O1 (stereo not given), the inhibition falls from 2.76% to -5.76%.

First: COc1cccc(/C=N/n2c(COc3ccccc3)n[nH]c2=S)c1
Second: Cc1cccc(/C=N/n2c(COc3ccccc3)n[nH]c2=S)c1
The inhibition of the first is lower: 0.11% for the first, 9.89% for the second.

Going from Cc1ccsc1/C=N/NC(=O)Cc1ccc([N+](=O)[O-])cc1 to COC(=O)c1ccc(CS(=O)(=O)c2ccc(C)cc2)o1, the inhibition rises from 0.13% to 2.36%.

Compared with COC(=O)C1=C(c2ccc(F)cc2OCc2ccccc2)C[C@@H]2CC[C@H]1N2C(=O)NCc1ccc(C)cc1, COc1ccc(NC(=O)CN(C)C(=O)COc2ccccc2Cc2ccccc2)cc1 is lower in inhibition: 11.4% for the first, 10.9% for the second.

Compared with COC(=O)CCCC1=CC2=CC(=O)C(C)(OC(=O)c3cccs3)C(=O)C2=CN1Cc1ccccc1 (stereo not given), O=C(COC(=O)C1=Cc2ccccc2OC1)NCc1ccccc1 is higher in inhibition: -3.58% for the first, -0.53% for the second.

Compared with Cc1[nH]c2ccccc2c1C(=O)C(=O)N1CCN(c2cccc(Cl)c2)CC1, Cc1ccc(C)c(NC(=O)CN(C)C(=O)c2cccc(S(=O)(=O)N3CCN(Cc4ccccc4)CC3)c2)c1 is lower in inhibition: 13.6% for the first, 4.09% for the second.

First: CCSc1ncnc2c1sc1nc3c(cc12)COC(C)(C)C3
Second: CC1(C)Cc2nc3sc4c(SCC(=O)O)ncnc4c3cc2CO1
The inhibition of the first is higher: 3.08% for the first, 0.43% for the second.

First: OCCCn1c(CCNc2nc(-c3ccc(Cl)cc3)cs2)nc2cc(C(F)(F)F)ccc21
Second: Cc1nn(CCc2nn[nH]n2)c2nc(-c3ccc(C4CCCCC4)cc3)cc(C(F)(F)F)c12
The inhibition of the first is higher: 29.6% for the first, 21.8% for the second.

First: CN1CCN(/N=C/c2cccc(Cl)c2Cl)CC1
Second: CN1CCN(/N=C/c2ccc(-c3ccccc3)cc2)CC1
The inhibition of the first is lower: 4.06% for the first, 4.56% for the second.

First: Cc1ccc(NC(=O)CC2OC(=O)c3ccccc32)cc1S(=O)(=O)N1CCCCCC1 (stereo not given)
Second: Cc1ccc(S(=O)(=O)N2CCN(Cc3nc4ccccc4n3C)CC2)cc1
The inhibition of the first is higher: -3.23% for the first, -10.2% for the second.

Going from Cc1nn(CCc2nn[nH]n2)c2nc(-c3ccccc3)cc(C(F)(F)F)c12 to Cc1nc(-c2ccccc2)sc1C1(C)CC(c2ccc(OC(F)(F)F)cc2)=NO1 (stereo not given), the inhibition falls from 3.42% to 1.65%.

Compared with CC(C)(C)c1ccc(C(=O)N2CCC(=O)N(C(COCc3ccccc3)Cc3ccccc3)CC2)cc1 (stereo not given), COc1ccc(-n2c(C)cc(C(=O)COC(=O)Cn3cnc4ccccc43)c2C)cc1 is higher in inhibition: -7.28% for the first, 5.9% for the second.

Going from C=CCNc1oc(-c2ccc(OCC)cc2)nc1C#N to COc1ccc(-c2nnc3ccc(SC)nn23)cc1, the inhibition rises from 0.33% to 12.5%.

Going from Cc1ccc(OCCCCN2CCCCC2)c(C)c1 to Cc1ccc(OCCCCNC2CCCCC2)c(C)c1, the inhibition rises from 0.08% to 0.93%.

Going from Cc1ccc2c(c1)N(CC(=O)OC(CC(C)C)C(=O)NC1CCCC1)C(=O)CO2 (stereo not given) to CCOC(=O)C1CCN(Cc2coc3c(Cl)cc(Cl)cc3c2=O)CC1, the inhibition rises from 0.6% to 10.8%.

First: Cc1nc(NC(=O)c2ccccc2)sc1C1(C)CC(c2ccccc2F)=NO1 (stereo not given)
Second: Cc1ccnc(N/C=C(/NC(=O)c2ccccc2)C(=O)NN)n1
The inhibition of the first is lower: -0.28% for the first, 2.37% for the second.

Going from CN1C(=O)C(O)(CC(=O)c2cccnc2)c2ccccc21 (stereo not given) to O=C(O)Cn1ccc2ccccc21, the inhibition falls from -2.52% to -3.21%.

Going from COc1ccc(C(=O)OCC2CC(c3ccccc3)=NO2)cc1OC (stereo not given) to COc1ccccc1C1=NOC(COC(=O)c2ccc(Br)cc2)C1 (stereo not given), the inhibition rises from 2.23% to 66.3%.

Going from COC(C[C@H]1O[C@H]1C(=O)[C@@H](C)OCc1ccccc1)OC to COc1ccc(F)cc1S(=O)(=O)NCc1ccccc1, the inhibition rises from -3.98% to -3.97%.

First: Cc1ccc(NC(=O)/C(C#N)=N/Nc2ccc(C(=O)O)cc2)c(C)c1
Second: CC(C)(C)NC(=O)C(c1ccco1)N(C(=O)Cn1nnc(-c2ccc(F)cc2)n1)c1cccc(F)c1 (stereo not given)
The inhibition of the first is lower: -9.1% for the first, 5.34% for the second.

First: CCOC(=O)N1CCC(=C2c3ccc(Cl)cc3CCc3cccnc32)CC1
Second: c1ccc2c(c1)CCc1ccccc1C2=C1CCNCC1
The inhibition of the first is higher: 2.73% for the first, -0.99% for the second.

Compared with Cc1cc(N2CCN(Cc3nc(-c4ccc(Cl)cc4)oc3C)CC2)cc(C)n1, Cc1cc(N2CCN(Cc3nc(-c4ccc(F)cc4)oc3C)CC2)cc(C)n1 is lower in inhibition: 15.9% for the first, 9.44% for the second.

Compared with O=c1cnnc(SCCc2ccccc2)[nH]1, CC(C)Cn1c(CN2CCN(C)C(CCO)C2)nc2ccccc21 (stereo not given) is higher in inhibition: -11.7% for the first, -7.61% for the second.

Compared with O=C(CN1CCN(c2ncccn2)CC1)N1CCCc2c1c(=O)oc1ccc(O)cc21, CC(=O)Oc1ccc2oc(=O)c3c(c2c1)CCCN3C(=O)CN1CCN(c2ncccn2)CC1 is lower in inhibition: 6.59% for the first, -4.05% for the second.
